Source: the supplement of paper PMC6555819

Legend:
Test in all cases: PBM binding z-score (relative to random genomic background probes); higher = stronger binding; sequences stand for … in GC…GCGATTGACAGCGTAGAATGAAGG
[1] = system: RARb homodimer (NR concentration 270 nM)
How it was run: (§1)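 Probes were double-stranded and carried 34-nt variable regions with direct-repeat seeds, single-nucleotide variants, half-site ablations and random human genomic background sequences, printed on custom Agilent 4×180K protein-binding microarrays. Arrays were incubated 1 h with ligand-free nuclear receptor dimers in PBS pH 7.4, 2% milk, 0.02% Triton X-100, 1 mM DTT, 0.2 mg/mL BSA and 0.4 mg/ml salmon testes DNA. Antibodies against each partner (one per run) detected binding, and scanned fluorescence was regression-normalized. Binding z-scores use the random background probes as reference.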

[2] = system: RARg:RXRa (NR concentration 270 nM, RXRa partner concentration 90 nM)
How it was run: as §1

[3] = system: RARg homodimer (NR concentration 270 nM)
How it was run: as §1

[4] = system: RXRa DBDmut IVT, anti-RXR (DBD mutation: RXRa K156A/R161A, NR concentration 90 nM)
How it was run: as §1

[5] = system: RXRa homodimer (NR concentration 180 nM)
How it was run: as §1

[6] = system: THRa:RXRa (NR concentration 90 nM, RXRa partner concentration 90 nM)
How it was run: as §1

[7] = system: THRa homodimer (NR concentration 90 nM)
How it was run: as §1

[8] = system: VDR homodimer (NR concentration 270 nM)
How it was run: as §1

Sequence | PBM binding z-score [1] | PBM binding z-score [2] | PBM binding z-score [3] | PBM binding z-score [4] | PBM binding z-score [5] | PBM binding z-score [6] | PBM binding z-score [7] | PBM binding z-score [8]
GCTCGGAGGACTAGGTCAGAGCTTTGTCCGTAGA | 1.4 | 0.32 | 0.804 | -0.871 | -0.228 | 0.731 | -0.465 | -0.906
TATACACGGTCAAAGGCCAGAGTACGAATGTCGA | 2.33 | 2.53 | 2.87 | 0.0328 | 1.45 | 0.581 | -0.253 | 0.761
CCGAGTAGGTTATGGGGTATTCAGGCAACGGTGA | 0.841 | 0.46 | 0.562 | 0.0146 | 0.873 | 0.963 | 1.05 | 0.274
CTCGATAGGTCGTGCTCAGGTGAGTATACCAAAC | 1.07 | 2.26 | 1.2 | 0.506 | 1.29 | 2.86 | 0.582 | 0.0382
ATAATGAGGTTACCAAAGATCAGGGAAACGCTTG | 1.15 | 2.37 | 1.95 | 1.32 | 2.72 | 2.8 | 1.1 | 0.486
ATATGTAGGTTATCAGGTCATTCAGTTTGCGCAT | 3.6 | 3.19 | 2.93 | 1.91 | 3.12 | 3.72 | 3.81 | 3.81
ATCTCTAGGTAAGACTTAGTTCAGTGAAGAACGC | 1.05 | 0.21 | 0.357 | 0.325 | 0.128 | 0.798 | 0.858 | 0.617
CGAACTAGGTCACAGAGGTCAAAGTCCGTGCGTA | 5.38 | 7.57 | 7.52 | 3.54 | 8.15 | 4.58 | 2.83 | 6.98
TTACCCAGGTGAAGGTCGTTGATCCCTCTGTAGA | 1.33 | 0.65 | 0.626 | -0.428 | 1.31 | 1.91 | 0.888 | 1.26
ATATGTAGGTTATCGGGTCATTCTGTTTGCGCAT | 2.91 | 3.37 | 2.21 | 1.77 | 3.44 | 3.38 | 2.96 | 3.53
GCGACTGGGGCAAAGCAGGGTACCATAAGGTTGG | 0.665 | 0.296 | 0.341 | -0.678 | 0.287 | 1.61 | -0.383 | -0.139
CCAGACAAGTGAAAGGTAACTCAGTCTGGTACGC | 0.344 | 0.201 | 0.303 | 0.272 | 0.604 | 0.291 | -0.287 | 0.0715
TTTTGTAGATCAAAGGTTAAGAAAGCCGAAGCCT | 1.49 | 1.74 | 0.912 | -0.536 | 3.39 | 1.3 | -0.617 | -0.0263
AATACAGGGTCACTAGGCCAGAGCAGGTACGAAT | 3.36 | 5.15 | 5.08 | 2.67 | 5.66 | 3.31 | 1.07 | 2.39
CCGACTGGGGCAAGGGTTACCATACTCAGTACGA | 1.16 | 1.49 | 1.3 | -0.851 | 1.71 | 0.704 | -0.463 | 0.0843
CCTAGCAGGCCAATCTGGGTAACTCAAGGCTTGA | -0.251 | -0.429 | -0.124 | 0.0487 | -0.515 | 1.86 | -0.653 | -0.997
TCAGACAGGTGAAAGTAACTCAGGTACGCAGTCG | 0.326 | 0.474 | 0.598 | 1.01 | 0.974 | 0.472 | -0.0578 | -0.0124
CGAACTAGGTCTTTGACAGGACAGTGAATAGTAA | 0.139 | 0.112 | 0.193 | 0.262 | -0.252 | 0.309 | -0.0353 | -0.305
CCTACTGGGCCATGGTCATTGATCAGTCAAAGCA | 0.781 | 0.494 | 0.374 | -1.27 | -0.0481 | 0.0106 | -0.543 | -0.137

Sequence | PBM binding z-score [1] | PBM binding z-score [2] | PBM binding z-score [3] | PBM binding z-score [4] | PBM binding z-score [5] | PBM binding z-score [6] | PBM binding z-score [7] | PBM binding z-score [8]
CCTTACGGGTTACGAGGTTATAGCACGACGAGCG | 1.24 | 2.31 | 1.43 | -0.0539 | 2.99 | 2.23 | 0.638 | 0.469
CTCGAAAGGTTGTGCTCAGGTGAGTATACCAAAC | 0.954 | 1.31 | 0.452 | 0.56 | 0.825 | 2.84 | 0.886 | 0.0434
ATCTCTAGGTATAGATAGTTCAGTGAATGCAAAT | 0.907 | 0.662 | 0.781 | 0.321 | 0.447 | 0.433 | -0.135 | 0.864
TAGCCTAGGTCATTCAGGGGCCGGTATAGAAAGC | 2.86 | 5.32 | 4.21 | 1.88 | 3.01 | 3.42 | 0.635 | 1.53
CCTTACGAGTCACTCCAGGTTATAGCATCGGAGT | 0.938 | 0.686 | 0.863 | 0.584 | 0.475 | 3.69 | 1.07 | 0.838
CGAACTAGGTCATTGACAGGGCAGTGAATAGTAA | 2.93 | 5.12 | 4.41 | 2.54 | 2.89 | 2.64 | 0.623 | 1.08
TCTTGTAGATCAGCAGGTTAAGAATGCTGGCCAA | 0.138 | -0.0809 | -0.427 | 0.415 | 0.165 | 0.0436 | -0.197 | -0.438
AATAGCAGGCCAAGGGTCACTCAAGATTAGTCCG | 3.86 | 4.1 | 3.92 | 0.264 | 4.46 | 2.8 | 0.187 | 1.06
CCTAGTTGGTCAGGAGGTCATACACCGGATATGA | 3.79 | 4.56 | 3.35 | 0.572 | 4.2 | 3.23 | 1.8 | 2.73
TATAGAGGGTCAAAGGCCAGAGTACGAATGTCGA | 3.3 | 4.91 | 4.91 | 2.16 | 6.11 | 2.39 | -0.0967 | 1.73
ATATGTAGGTTAGCTGCGGTCATTCAGACTAGGC | 2.02 | 1.43 | 1.83 | 0.343 | 0.968 | 4.05 | 0.202 | 0.904
CGTCAAAGTTCAAGGAAACGTAACAGAAAGCAGC | 3.35 | 4.85 | 5.68 | 4.06 | 3.84 | 1.49 | -0.29 | 2.61
TAGCCTAGGTCTTGCGGGCCAGTATAGTGTCGGC | -0.413 | -0.507 | -0.639 | -1.09 | -0.623 | -0.606 | -1.12 | -1.13
CTCGAAAGGTCGTGCTAAGGTGAGTATACCAAAC | 3.37 | 6.03 | 4.31 | 2.01 | 5.25 | 4.61 | 1.79 | 1.29
GGATATAGGTAATACAAGGTGAAAGTCCGATTGT | 1.38 | 0.879 | 0.935 | 0.283 | 0.977 | 4.46 | 1.64 | 0.913
ATCTCTGGGTAAAGATAGTTCAGTGAATGCAAAT | 1.1 | 0.61 | 0.989 | -0.0472 | 0.123 | 0.544 | -0.18 | 0.45
AGAATGAGGTTATACGTAGATCAGAGAAGAAAGT | 0.491 | 1.83 | 1.42 | 1.87 | 2.05 | 2.25 | 0.546 | 0.887
ACTTACGTGTCAACGAGGTTATAGCACGCGTATA | 1.17 | 1.44 | 1.18 | 0.532 | 1.38 | 1.99 | 0.476 | 0.875
GCTTACGGGCCAAAGGTTATAGCATGAATAGAAT | 1.29 | 2.77 | 1.04 | 0.36 | 3.01 | 1.58 | -0.515 | -0.0468

Sequence | PBM binding z-score [1] | PBM binding z-score [2] | PBM binding z-score [3] | PBM binding z-score [4] | PBM binding z-score [5] | PBM binding z-score [6] | PBM binding z-score [7] | PBM binding z-score [8]
CGTGAAAGTTCAACTAAGGTAACGTAAAGCACGC | 4.13 | 5.55 | 6.12 | 4.76 | 4.3 | 5.32 | 1.64 | 3.71
TCAGACAGGTGAAGGTATCTCAGGTACGCAGTCG | 0.873 | 0.518 | 0.586 | 1.55 | 0.95 | 1.2 | 0.503 | 0.113
CAAACTCGGTCAAGGTCAAAGTCGGTTTGTGCCA | 4.47 | 5.26 | 5.55 | 2.48 | 4.82 | 4 | 3.53 | 4.43
ATCTCTAGGTAAGACTCAGTTCGGTGAAGAACGC | 0.505 | 0.0648 | 0.192 | 0.349 | -0.00788 | 0.483 | 0.697 | 0.648
AGAACGAGGGCACGCTGACTTGATAGCAGAGTAG | 1.15 | 1.84 | 1.95 | 1.66 | 1.34 | 1.76 | -0.184 | 0.649
ATATGTAGGTTAAGGGTCAATCAGGTTGGTTCGC | 3.94 | 4.94 | 3.82 | 1.7 | 5.96 | 3.45 | 1.54 | 3.33
CCTTCTAGGTCAATGGTCAGCTAAAGCAGCTCGC | 2.97 | 3.53 | 4.58 | 1.88 | 2.35 | 2.71 | 1.37 | 0.249
CCTATTAGTTGTCCATAAGGGCAACCGAAGCTCG | 1.81 | 1.01 | 0.8 | 0.67 | 0.161 | 1.8 | 1.64 | 1.07
TAGCCTAGGTCCTTGGGCCAGTATAGTACGCATC | -0.937 | -0.412 | -0.296 | -1.27 | -0.549 | -0.732 | -1.37 | -1.06
ACTAGTTGGTCAGCTGAGGCCACACACAATTCGG | 1.35 | 0.493 | 1.14 | 0.0642 | 0.0882 | 3.64 | 1.45 | 0.0276
CCTAGCAGGCCAATCTGGGTCAGTCAAGGCTTGA | 1.82 | 0.465 | 1.02 | -0.281 | -0.197 | 2.97 | -0.159 | -0.52
CGTCCAAGGTCAGCAGGTCAGTGAGAGCGACGTG | 5.13 | 6.35 | 6.67 | 2.46 | 5.29 | 4.01 | 2.56 | 1.93
TCTTGTAGATCAGCAGGTTAACAAAGCTGGCCAA | 0.38 | 0.348 | -0.352 | 0.44 | 0.609 | 0.517 | -0.468 | -0.328
ATATGTAGGTTAACGGGTCATTCAGTTTGCGCAT | 2.84 | 3.21 | 2.62 | 1.46 | 3.46 | 2.27 | 0.71 | 2.56
ATATGTAGGTGACATCCGGGTCATTCAGGCTATG | 2.79 | 3.31 | 1.95 | 0.715 | 3.03 | 3.53 | 2.11 | 2.66
AGTCAAAGTTCACTAGGTAAGGTAAGATTCAGCT | 3.88 | 4.78 | 6.02 | 4.18 | 3.95 | 2.51 | 1.03 | 3.36
TCTTGTAGATCAATACAGGTTAAGAAAGTGCGCT | 0.644 | 0.423 | 0.26 | 1.25 | 0.787 | 1.46 | -0.0772 | 0.463
ATCTCTAGGTAACCAAGTTCAGTGATTGCCGAAC | 1.45 | 0.546 | 0.823 | 1.02 | 0.505 | 1.44 | 0.949 | 2.76
CCTAGCAGGCCAGGGTCGCTCAAGCATTTCGCTT | 0.411 | 0.213 | -0.184 | -0.345 | 0.948 | 1.23 | -0.279 | -0.195
